Compound activity deposited in PubChem by National Center for Advancing Translational Sciences (NCATS).
Shown are actives, neighbours in structure and some others; about 19% of the full set was active somewhere.
KB-V1 cytotox – kills drug-selected multidrug resistant KB-V1 cells. KB-V1 MDR cells viability, CellTiter-Glo, 72 h. 400,000 compounds, 3.4% hits. Potency, µM (top dose mostly 46.1 µM), most hits filed as cytotoxic; also: nearly all actives have a fitted effect of over 60% in size
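Compound-treated KB-V1 multidrug-resistant cells, 72 h, 37 degrees C; viability by CellTiter-Glo. Fitted qHTS curves give the values.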
HT1080 IDH1KD tx – kills HT-1080 cells with IDH1 knockdown; HT-1080 IDH1 knockdown viability, ATP luminescence, 48 h; Potency, µM (doses to about 46.1 µM), usual class: cytotoxic; 360,000 compounds, 2% hits; AID 686971
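Viability of IDH1-knockdown HT-1080 fibrosarcoma cells was assessed by CellTiter-Glo after 48 h at 37 °C with titrated compound; concentration-effect curves were classified by fit quality and response size.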
TDP1 cell CPT – growth inhibition of DT40 Tdp1-/-;hTDP1 cells with camptothecin (screen for TDP1 inhibitors); 420,000 compounds, 12% hits; chicken DT40 Tdp1-/-;hTDP1 cells + 20 nM CPT, ATP luminescence, 48 h; Potency, µM (titrated, usually from 46.2 µM), most hits filed as inhibitors; also: nearly all actives have a fitted effect of over 55% in size
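Cell growth measured by CellTiter-Glo luminescence after a minimum 48 h, 37 C compound exposure with 20 nM CPT in Tdp1-knockout DT40 cells stably expressing hTDP1, seeded 400/well; qHTS titration format.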
TDP1 cell noCPT – qHTS for Inhibitors of human tyrosyl-DNA phosphodiesterase 1 (TDP1): qHTS in cells in absence of CPT; DT40 Tdp1-/- hTDP1 cells, no CPT, ATP luminescence, 48 h; Potency, µM (series often up to 46.2 µM), hits mostly inhibitors; 420,000 compounds, 15% hits; AID 686978, 2013; also: nearly all actives have a fitted effect of over 55% in size
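DT40 Tdp1-/-;hTDP1 cells, no CPT (DMSO vehicle only), 400 cells/well; compounds pin-transferred; ≥48 hr, 37 °C; CellTiter-Glo 30 min RT dark, luminescence read.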
KB-3-1 cytotox – kills parental KB-3-1 adenocarcinoma cells | KB-3-1 viability, CellTiter-Glo ATP luminescence, 72 h | Potency, µM (highest dose often 46.1 µM), actives largely listed as cytotoxic | 400,000 compounds, 1.4% hits | AID 1347075; also: nearly all actives have a fitted effect of over 60% in size
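Luminescent ATP read-out (CellTiter-Glo) measures survival of drug-naive KB-3-1 cells after 72 h compound exposure at 37 °C. Titration series was screened from lowest to highest concentration, with DMSO vehicle plates as background controls.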
HT1080NT lethal – kills 2HG-producing HT-1080-NT fibrosarcoma cells | HT-1080-NT fibrosarcoma viability, CellTiter-Glo ATP luminescence, 48 h | Potency, µM (top dose mostly 46.1 µM), actives largely listed as cytotoxic | 360,000 compounds, 1.6% hits | AID 686970;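 also: NT is the 2HG producing partner of a matched IDH1 knockdown line; nearly all actives have a fitted effect of over 55% in size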
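A 48-hour cytotoxicity screen used HT-1080-NT cells plated 2 hours before compound delivery. ATP-based CellTiter-Glo luminescence measured viability, normalized to DMSO and no-cell controls.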
A number is an active result. Calls follow the shape of the dose curve; as a rule, active = well fitted curve in the direction sought with a large enough effect; inconclusive = small, poorly fitted or top-dose-only effect, or another doubt; inactive = no such curve, though single readings can be large; an effect the other way counts as inactive or inconclusive.

For CCn1cc(CN2CCN(Cc3ccsc3)C(CCO)C2)cn1 (stereo not drawn) the results were KB-V1 cytotox inactive, HT1080 IDH1KD tx inactive, TDP1 cell CPT inactive, TDP1 cell noCPT inactive, KB-3-1 cytotox inactive and HT1080NT lethal inactive.
For O=S(=O)(Nc1nc2ccccc2nc1N1CCc2ccccc2C1)c1ccc(Cl)cc1 the results were KB-V1 cytotox 15µM, HT1080 IDH1KD tx inactive, TDP1 cell CPT inconclusive, TDP1 cell noCPT inconclusive, KB-3-1 cytotox 15µM and HT1080NT lethal inactive.
Screening Cn1c(CNC(=O)c2ccc(Cl)cc2)nnc1SCC(=O)N1CCOCC1 returned HT1080 IDH1KD tx inactive, TDP1 cell CPT inactive, TDP1 cell noCPT inactive and HT1080NT lethal inactive.
COc1ccc(S(=O)(=O)Cc2ccc(C(=O)NCc3ccccc3OC)o2)cc1 was read as KB-V1 cytotox inactive, HT1080 IDH1KD tx inactive, TDP1 cell CPT 21µM, TDP1 cell noCPT inactive, KB-3-1 cytotox inactive and HT1080NT lethal inactive.
Screening Cc1cc(C(=O)NCCc2ccccc2)c2cc(F)ccc2n1 returned KB-V1 cytotox inconclusive, HT1080 IDH1KD tx inactive, TDP1 cell CPT inactive, TDP1 cell noCPT inconclusive, KB-3-1 cytotox inactive and HT1080NT lethal inactive.
`CCCN(CC(=O)Nc1ccccc1C)C(=O)C1CCN(c2ncnc3sc(C)c(C)c23)CC1` gave KB-V1 cytotox 21µM, HT1080 IDH1KD tx inactive, TDP1 cell CPT 21µM, TDP1 cell noCPT 10µM, KB-3-1 cytotox inactive and HT1080NT lethal inactive.
Screening COc1ccc2c(c1)c1c(c(=O)n(-c3ccc(OC)c(OC)c3)c(=O)n1CC(=O)N1CCCC1)n2C returned KB-V1 cytotox inconclusive, TDP1 cell CPT inactive, TDP1 cell noCPT inactive and KB-3-1 cytotox inactive.
Screening COc1ccc(-c2nc3sc(CCNC(=O)C(=O)Nc4cc(C)cc(C)c4)c(C)n3n2)cc1 returned TDP1 cell CPT inactive and TDP1 cell noCPT inactive.
Screening COc1ccc2c(c1)C/C(=C\c1ccc(N(C)C)cc1)C2=O returned KB-V1 cytotox inactive, TDP1 cell CPT inconclusive, TDP1 cell noCPT inconclusive and KB-3-1 cytotox inactive.
For C=CCNC(=S)NN=C1CCCCCCC1 the results were KB-V1 cytotox inactive, HT1080 IDH1KD tx inactive, TDP1 cell CPT 16.4µM, TDP1 cell noCPT 25.9µM, KB-3-1 cytotox inactive and HT1080NT lethal inactive.
For COc1cc(-c2c(C(C)=O)c(C)nc3c2C(=O)c2ccccc2-3)cc(OC)c1OC the results were KB-V1 cytotox inactive, HT1080 IDH1KD tx inactive, TDP1 cell CPT inconclusive, TDP1 cell noCPT inactive, KB-3-1 cytotox inactive and HT1080NT lethal inactive.
CCOC(=O)Sc1nc2ncncc2[nH]1 was read as KB-V1 cytotox inconclusive, HT1080 IDH1KD tx inactive, TDP1 cell CPT inactive, TDP1 cell noCPT inactive, KB-3-1 cytotox inactive and HT1080NT lethal inactive.
Screening CCCCCC(=O)N1C[C@H](O)[C@@H](n2cc(-c3ccc(F)cc3)nn2)C[C@@H]1c1ccc(C)cc1 returned KB-V1 cytotox inconclusive, HT1080 IDH1KD tx inactive, TDP1 cell CPT inconclusive, TDP1 cell noCPT inconclusive, KB-3-1 cytotox inconclusive and HT1080NT lethal inactive.
For COc1cccc(OCCSc2nc3ccccc3c(=O)[nH]2)c1 the results were KB-V1 cytotox inactive, HT1080 IDH1KD tx inactive, TDP1 cell CPT inactive, TDP1 cell noCPT 20.6µM, KB-3-1 cytotox inactive and HT1080NT lethal inactive.
`Cc1cccc(C)c1NC(=O)C1(C)CSCC(=O)N1Cc1cccs1` (stereo not drawn) gave KB-V1 cytotox inactive, HT1080 IDH1KD tx inactive, TDP1 cell CPT inactive, TDP1 cell noCPT inactive, KB-3-1 cytotox inactive and HT1080NT lethal inactive.
Screening O=C1C=C(N2CCN(c3ccccn3)CC2)C(=O)c2c(O)ccc(O)c21 returned KB-V1 cytotox 15µM, HT1080 IDH1KD tx inactive, TDP1 cell CPT 1.5µM, TDP1 cell noCPT 4.1µM, KB-3-1 cytotox inconclusive and HT1080NT lethal inactive.
Screening COc1ccc(CCc2ccnc3ccccc23)cc1 returned KB-V1 cytotox inconclusive, HT1080 IDH1KD tx inconclusive, TDP1 cell CPT inconclusive, TDP1 cell noCPT 21µM, KB-3-1 cytotox inconclusive and HT1080NT lethal inactive.
For CC(=O)c1ccc(-c2cnc3c(NC=O)cc(-c4ccc(S(C)(=O)=O)cc4)cn23)cc1 the results were KB-V1 cytotox inactive, HT1080 IDH1KD tx 6.5µM, TDP1 cell CPT 8.2µM, TDP1 cell noCPT 7.3µM, KB-3-1 cytotox inactive and HT1080NT lethal inconclusive.
Screening COc1ccc(NC(=O)C(=O)N2N=C3CCCCC3C2(O)C(F)(F)F)cc1 (stereo not drawn) returned KB-V1 cytotox inconclusive, HT1080 IDH1KD tx inactive, TDP1 cell CPT inactive, TDP1 cell noCPT inactive, KB-3-1 cytotox inactive and HT1080NT lethal inactive.
For CCOc1ccccc1C(=O)N[C@H](C(=O)OCc1cc(=O)oc2cc(C)ccc12)C(C)C the results were KB-V1 cytotox 3.3µM, HT1080 IDH1KD tx inactive, TDP1 cell CPT 6.5µM, TDP1 cell noCPT 16µM, KB-3-1 cytotox inactive and HT1080NT lethal inactive.
O=C(CSc1nc(=O)n(CCN2CCOCC2)c2c1CCC2)Nc1cccc(Cl)c1 was read as TDP1 cell CPT inactive and TDP1 cell noCPT inactive.
Screening CC1CCCN(C(=S)SCC(=O)c2cc(Br)cc(Br)c2O)C1 (stereo not drawn) returned KB-V1 cytotox inactive, HT1080 IDH1KD tx inactive, TDP1 cell CPT 4.1µM, TDP1 cell noCPT 2.9µM, KB-3-1 cytotox inactive and HT1080NT lethal inactive.
For Cc1ccc(SC[C@H](Cc2ccccc2)N2CC[C@@H](NC(=O)OCc3ccccc3)CCC2=O)cc1 the results were KB-V1 cytotox inconclusive, TDP1 cell CPT 18µM, TDP1 cell noCPT 13µM and KB-3-1 cytotox inconclusive.
N#C/C(=C(/O)c1ccco1)c1nc2ccccc2[nH]1 was read as KB-V1 cytotox inactive, HT1080 IDH1KD tx inactive, TDP1 cell CPT inactive, TDP1 cell noCPT inactive, KB-3-1 cytotox inactive and HT1080NT lethal inactive.
